# In the supplement of paper PMC10338343:
# ± gives the standard deviation.
# System: EfPiwi piRISC loaded with L1MC piRNA (26 nt)
# Assay: pre-steady-state target cleavage rate (min^-1); auxiliary factor: none (no Gtsf1); guide: L1MC piRNA 5'p-UAACUAAAUACUAUGCAAGCUGUAGG; MIWI and MILI are mouse PIWI proteins and EfPiwi is from a freshwater sponge; tags in brackets are library labels; higher = faster piRNA-guided slicing of the target
# Method: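 Cleave-'n-Seq: a library of target RNAs (target site in constant flanks) at […] was incubated with 1 nM active freshwater sponge Ephydatia fluviatilis Piwi piRISC (synthetic 5'-monophosphorylated piRNA guide) with or without 500 nM EmGtsf1 at 33 °C for 1 min to 16 h. Uncleaved targets were sequenced and the pooled three trials fitted to a burst-and-steady-state model to give the pre-steady-state cleavage rate (min^-1). Sequence is the target site only. Fits with R² ≤ 0 are excluded.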
row,Sequence,pre-steady-state target cleavage rate
1,UCCUGGAUGUCGAACGUAAUGUAUUUAGUUA,< 0.0001
2,UCCUGGAUGUCGAAGCAAAGUAUUUAGAUA,< 0.0001
3,UCCUGCUACAGCUUGGUAAGUAUUUAGAAA,< 0.0001
4,UCCUGGAACAGCUUGCAUAGUAUUAACAAA,< 0.0001
5,UCCUGGAUGUCGUUGCAUGUAUUUAGUUA,< 0.0001
6,UCCUGGAUCAGCUUGCAUAGUAUUUACGUUA,0.011 ± 0.006
7,UCCUGGAUGUCGAACGAAGUAUUUAGUUA,< 0.0001
8,UCCUGGAUGUCGAAGCAUAGUAUUUAGGUA,< 0.0001
9,UCCUGGAUGAGCUUGGAUUGUAUUUAGUUA,< 0.0001
10,UCCUGGAACAGCUUGUAUAGUAUUUAGUUA,0.00519 ± 0.0044
11,UCCUGCUACAGCUUGCAUACAUUUUAGUAA,< 0.0001
12,UCCUGGAACAGCUUGCAUUCUAUUUACAAA,< 0.0001
13,UCCUGGAUGUCGAACGAAAGUUUUUAGUUA,< 0.0001
14,UCCUGGAUGAGCUUGCAUAGUACUUUAGUUA,0.00423 ± 0.0036
15,UCCUGCUACAGGUUGCAUAGUAUUUACAAA,< 0.0001
16,UCCUGGAUGAGCUUGCAAAGUAUAUAGUUA,< 0.0001
17,UCCUGGAUCAGCUUGCAUAGUAGUUUAGUUA,0.011 ± 0.0045
18,UCCUGGAUGUCGAACGUUAGUAUCUAGUUA,< 0.0001
19,UCCUGGAUGUCGUUGCAUAGAUAUUAGUUA,< 0.0001
20,UCCUGGAUGUCGAAGCUAUAGUAUUUAGUUA,< 0.0001

row,Sequence,pre-steady-state target cleavage rate
1,UCCUGGAUGUCGUUACAUAGUAUUUAGUUA,< 0.0001
2,UCCUGGAUGUCGAAGCAUAGUUUUUACUUA,< 0.0001
3,UCCUGGAUGUCCUUGCAUACAAUUUAGUUA,< 0.0001
4,UCCUGGAUGUCGAAGCAUAGUUUUUAGAUA,< 0.0001
5,UCCUGGAUGAGCUUGCAUCAGUAUUUAGUUA,< 0.0001
6,UCCUGGAUGUCCUUCGUUAGUAUUUAGUUA,< 0.0001
7,UCCUGGAUGUCGAACGUAUCUAUUUAAUUA,< 0.0001
8,UCCUGGAUGUCGUAGCAUAGUAUUUUGUUA,< 0.0001
9,UCCUGGAUGUCGUUCAUAGUAUUUAGUUA,< 0.0001
10,UCCUGGAUCAGCUUGCAUAUUAUUUAGUUA,0.00536 ± 0.0048
11,UCCUGGAUGUCGAACGUUAGUAAAUAGUUA,< 0.0001
12,UCCUGGAUGUCGUUGCAUAGUAUUUAUUA,< 0.0001
13,UCCUGGAUGUCGAUGCAUCGUAUUUAGUUA,< 0.0001
14,UCCUGGAUGUCGUUCCAUAGUAUAUAGUUA,< 0.0001
15,UCCUGGAACAGCUUGCAUAGUAUUAUGAAA,< 0.0001
16,UCCUGGAUGUCGAACGUUAGUUUUUUGUUA,< 0.0001
17,UCCUGGAUGUCCUUGCAUAGUAUUUCAGUUA,< 0.0001
18,UCCUGGAUGUCGAACGUUUGUAAUUAGUUA,< 0.0001
19,UCCUGGAUCAGCUUCGUUAGUAUUUUCAAA,< 0.0001
20,UCCUGGAUCUGCUUGCAUAGUAAUUAGUUA,0.0241 ± 0.0099
